The whole screen tested about 68,000 compounds, of which about 2,700 (4%) showed an effect of 50% or more. Shown is part of a subset that was picked to be rich in strong results.

This is an account of results in ChEMBL document CHEMBL4513216, “Probing the Open Global Health Chemical Diversity Library for Multistage-Active Starting Points for Next-Generation Antimalarials” (ACS Infect Dis, 2020).

This test deals with Plasmodium berghei. In words: Screen against P. berghei liver stage (PbLuc), transformed with Luciferase, at 2uM. Format: functional, HepG2. As to conditions: tested at 2 uM.
Regarding `Cc1c[nH]cc1C(=O)N1CCN(CCc2cccs2)CC1`, the INHIBITION is given as -14.3%.

With `CSc1sc2c(O)cc(=O)[nH]c2c1C(N)=O`, the INHIBITION is given as 15.96%. On to `Cc1n[nH]c(C)c1CCC(=O)NCC1COc2ccccc2C1` (configuration not stated), for which the INHIBITION was 11.19%.

With `Cc1nc(CN2CCN(C(=O)c3ccc(=O)n(C)c3)CC2)cs1`, the INHIBITION is listed as -3.4%. On to `Cc1noc([C@H]2COC[C@H]3CN(C(=O)Cc4ccccc4F)C[C@H]32)n1`, for which the INHIBITION is reported as 15.89%. Turning to `Cn1nc(C2CCCN2)c2c(C(=O)NC3CC3)cc(C3CC3)nc21` (configuration not stated), the INHIBITION came to 11.43%. Then `CN1CCN(S(=O)(=O)c2cccc(S(=O)(=O)C3CCS(=O)(=O)C3)c2)CC1` (configuration not stated), with 28.43%; and `Cc1cc(C)n(CC2CCCN2C(=O)c2cccnc2N(C)C)n1` (configuration not stated), with 56.02%. Then `COc1ccc(OC)c(-c2nc(CN(C)Cc3nncn3C)c(C)o2)c1`, with -5.6%.

As for `O=c1c(NCc2ccccn2)c(NCC(O)CN2CCOCC2)c1=O` (configuration not stated), the INHIBITION is given as 15.02%. `Cc1nonc1CN(C)Cc1nc(-c2ccccc2Cl)oc1C`: the INHIBITION was 51.96%. Take `N#Cc1nc(COc2ccc3c(c2)OCO3)oc1NC1CCCCC1`: the INHIBITION is 66.74%. Then `COc1ccc(CC(=O)N2CCCN(c3ccc(C#N)cc3)CC2)cc1`, with -28.34%.

Take `O=C(CN1CCOCC1)N1CCC(c2cc(N3CCCC3)ncn2)CC1`: the INHIBITION came out at 70.81%. Regarding `CCn1cc(CNC(=O)c2nn(CC)cc2Br)cn1`, the INHIBITION was determined as -26.13%. Take `COCC(=O)N1C[C@H]2CNC[C@@]2(C(=O)NCc2cc(C)n[nH]2)C1`: the INHIBITION is 40.51%. Then `O=C(NC1CCC1)c1n[nH]c2c1CNCC2`, with -29.3%; and `O[C@@H]1CCN(CC2CC2)[C@H]1Cc1ccccc1`, with -17.26%. Turning to `CN(CCCOc1ccc(F)cc1)S(=O)(=O)c1cnn(C)c1`, the INHIBITION was -6.65%.

For the compound `O=C(c1cccc(F)c1)N1CCc2ncc(Cn3cccn3)n2CC1`, the INHIBITION is -39.07%. The result for `O=C(NCC1CCCCC1)N1C[C@@H]2C[C@@H]1CN2` reads -3.1%. For the compound `CCO[C@@H]1CCN(C(=O)c2ccnnc2)[C@@H]1Cc1cnn(C)c1`, the INHIBITION is listed as 18.15%. On to `CCn1ccnc1CN1CCN(C(C)C)CC1C` (configuration not stated), for which the INHIBITION is recorded as -49.57%.

For `COC1CCN(C(=O)C2CC(=O)N(c3ccccc3Br)C2)CC1` (configuration not stated), the INHIBITION is 22.86%.

In the case of `CC(C)Nc1nc(-c2ccccc2)nc2c1CCN(C(=O)CC#N)CC2`, the INHIBITION is listed as 27.22%. For `CCN1CCN(c2ccc(CNC(=O)c3cnn(C)c3C)cn2)CC1`, the INHIBITION was determined as 21.83%. As to `CCO[C@@H]1CCN(C(=O)N(C)C)[C@@H]1Cc1cnn(C)c1`, the INHIBITION is recorded as 63.84%. The result for `Cn1cc(N2C(=O)CC[C@@H]3[C@H]2CCN3CC2CCOCC2)cn1` reads 50.17%. `O=C(CC1CCCC1)NCCS(=O)(=O)N1CCN(c2ccccn2)CC1`: the INHIBITION is -40%. Then `COc1c(CNCCNC(=O)c2ccccc2F)c(C)nn1C`, with 67.69%; and `O=C(NCCc1cccs1)[C@]12COC[C@H]1CN(C1CCOCC1)C2`, with 17.24%; and `OCC1CCCCN1CCn1ccnc1-c1ccc2c(c1)OCCO2` (configuration not stated), with 63.46%. `C=C(C)Cn1nc(C)c(CN2CCN(C3CCCCC3)C(=O)C2)c1C`: the INHIBITION was -17.01%. In the case of `CC(CS(C)(=O)=O)NCc1cc(Cl)ccc1F` (configuration not stated), the INHIBITION is 50.53%. For the compound `CCC[C@@H]1CN(Cc2cc(C#N)n(C)c2C)C[C@H]1NS(C)(=O)=O`, the INHIBITION is reported as 1.88%. On to `COc1ccnc(N2CCN(C(=O)Cc3csc(C)n3)CC2)n1`, for which the INHIBITION is on record as 51.35%. Consider `CC1(C)CC1(C(=O)N1CC(c2cccnc2)C1)c1ccc(F)cc1` (configuration not stated), for which the INHIBITION was 41.05%. Then `CCc1noc(CN2CCCC(Cn3nc(C)nc3C)C2)n1` (configuration not stated), with 21.39%.

As to `CCn1ccnc1CN1CCN(C(C)C(=O)NCc2ccco2)CC1` (configuration not stated), the INHIBITION turned out to be -17.18%. For `COc1ccc2[nH]cc(-c3ccnc(NC4CCCC4)n3)c2c1`, the INHIBITION is on record as -4.95%. On to `Cc1noc(C(C)C)c1C(=O)NCCCN1CCNCC1`, for which the INHIBITION is reported as 43.16%.

Regarding `CCOc1ccccc1CNC(=O)NCC(c1cnn(C)c1)N(C)C` (configuration not stated), the INHIBITION was found to be 71.95%. For the compound `COC(=O)c1cccn1C1CCN(CCN2C(=O)CCC2=O)CC1`, the INHIBITION was 31.46%. For `Cc1nc(CN)cc(N2CCC(O)(c3ccc(Cl)cc3)CC2)n1`, the INHIBITION amounted to 59.94%.

`O=C(Cc1ccccn1)N1CCC2(CCCN(CC3CCOCC3)C2)C1` (configuration not stated): the INHIBITION was -16.36%. As to `CN(Cc1cccnc1)CC1CNCc2nccn2C1` (configuration not stated), the INHIBITION was determined as 37.65%.

Regarding `Cc1n[nH]c(C)c1CCC(=O)NCC1CCOc2ccccc2C1` (configuration not stated), the INHIBITION came out at 49.02%. The result for `O=C(c1cccc(CNCC=Cc2ccccc2)c1)N1CCCC1` reads 4.49%. Turning to `COCC(NC(=O)NCc1sccc1C)c1ccco1` (configuration not stated), the INHIBITION is reported as -6.4%. Regarding `O=C(CCc1nc2cc(Br)cnc2[nH]1)NCc1cccnc1`, the INHIBITION stood at 10.22%. The result for `Cc1noc(C(C)N2CCN(CCOCC(F)(F)F)CC2)n1` (configuration not stated) reads 36.95%. On to `COc1c(C)cnc(CN2CCCC2c2noc(C)n2)c1C` (configuration not stated), for which the INHIBITION is recorded as 4.87%. For `CNC(=O)NC(=O)Cn1cc(-c2ccccc2)cn1`, the INHIBITION is reported as 54.92%. Regarding `CN(C)S(=O)(=O)N1CCC2(COCc3cnc(-c4cccnc4)nc32)C1` (configuration not stated), the INHIBITION was determined as 19.51%. Consider `Cc1nsc(NC2CCOC3(CCCCC3)C2)n1` (configuration not stated), for which the INHIBITION is given as 62%. `COc1cccn(CC(=O)N(C)Cc2ccoc2)c1=O`: the INHIBITION was -33.11%. For the compound `Cc1ccc(C(CNCc2ncc[nH]2)N2CCOCC2)s1` (configuration not stated), the INHIBITION is 6.4%. Consider `Cc1ccc(F)cc1NC(=O)CCn1cncn1`, for which the INHIBITION came to 5.31%.

Consider `Cc1ncc(CN(C)C(=O)Nc2cccc(C(=O)N3CCOCC3)c2)s1`, for which the INHIBITION is 15.68%.

As to `CN1C(=O)CCCC12CCCN(Cc1nccs1)C2` (configuration not stated), the INHIBITION was 20.2%. Consider `CN(Cc1cccc(F)c1)S(=O)(=O)N1CCOCC1`, for which the INHIBITION is 46.57%. Regarding `CS(=O)(=O)CCCC(=O)Nc1cc(-c2cccc(F)c2F)n[nH]1`, the INHIBITION amounted to -5.98%. As for `CCc1noc(C)c1C(=O)N1CCCCC1Cn1cc(C)cn1` (configuration not stated), the INHIBITION is given as -11.2%. On to `CC(C)Nc1cc(N2CCC(n3cc(C4CC4)nn3)CC2)ncn1`, for which the INHIBITION is given as -46.8%. As for `CCc1nc(CN2CCN(C(=O)c3cc(C)nn3C)CC2)cs1`, the INHIBITION is reported as 53.98%. For the compound `Cn1cc(CN(C/C=C/c2ccccc2)C2CC2)cn1`, the INHIBITION is listed as -17.37%. In the case of `c1cc2c(cc1CN1CCC(Cc3noc(C4CC4)n3)CC1)OCCO2`, the INHIBITION was found to be 1.52%.
